Inconclusive results are not listed. Calls of active or inactive are those of the source. The call rests on the fitted dose curve; in most records, active means well fitted inhibition curve with a large enough effect in the signal ratio in the repeat runs (not every such curve was filed as active); inconclusive means weak or mixed curves, or effect the other way; inactive means flat fitted curve, though single readings scatter; the % refers to the signal ratio.
Assay: cAMP Responsive Elements (CRE) small molecule antagonists, cell-based qHTS assay (AID 1963591)
Details: CRE-bla HEK293T, beta-lactamase FRET ratio; series mostly up to 92.4 µM; activity change, negative = inhibition: at the top concentration
From the text: U.S. Tox21 Program National Center for Advancing Translational Sciences [NCATS] Division of Preclinical Innovation [DPI] U.S. Environmental Protection Agency [EPA] National Institutes of Environmental Health Sciences [NIEHS] National Toxicology Program [NTP] U.S. Food and Drug Administration [FDA] Tox21 Assay Overview: CREB (cyclic-AMP Responsive Element Binding Protein) is a cellular transcription factor. It binds to certain DNA sequences called cAMP Responsive Elements (CRE) and regulates the transcription of the genes. […] This cell line can be used to find agonists/antagonists of the cyclic AMP signaling pathway. The activation of the report gene under culture conditions can be detected by fluorescence intensity. This cell line has been used to screen the Tox21 10K compound library to […].
Tox21 Assay Protocol Summary: CRE-bla Hek 293T cells were suspended in assay medium (DMEM containing 10% dialyzed FBS, 0.1 mM NEAA, 1 mM sodium pyruvate and 25 mM HEPES) and dispensed at 2,000 cells/4 uL /well into 1536-well black wall/clear bottom plates using a Multidrop Combi (ThermoFisher Scientific, Waltham, MA) dispenser. After the assay plates were incubated at 37 C/5% CO2 for 18 hrs, 23 nL of compounds dissolved in DMSO, positive controls or DMSO only was transferred to the assay plate by a pintool workstation (Kalypsys, San Diego, CA), followed by addition of 1 […] uL of 1.25uM NKH477 (0.25 uM as final concentration) in assay medium using a Flying Reagent Dispenser (Aurora Discovery, San Diego, CA). The plates were incubated at 37 C and 5% CO2 for 3 hrs. Then 1 uL of LiveBLAzer B/G FRET substrate (Invitrogen, Carlsbad, CA) was added to each well using Bioraptr Flying Reagent Dispenser (FRD, Aurora Discovery, San Diego, CA). The plates were incubated at room temperature for 2 h.
On the % scale 0 is the no-effect control and ±100 the full control effect.

Compound	activity change, negative = inhibition	Potency
CCN(CC)CCNC(=O)c1ccc(NC(C)=O)cc1	-7.66% [at 42.4 µM] (inactive)	–
O=C(O)/C=C/c1cnc[nH]1	-0.0962% (inactive)	–
C=C(C)C(=O)OCCCCCCOC(=O)C(=C)C	0.963% (inactive)	–
COC(=O)c1ccccc1C(=O)O	-1.25% (inactive)	–
CCO[Si](OCC)(OCC)c1ccccc1	-4.71% (inactive)	–
C[N+]1([O-])CCOCC1	-9.88% (inactive)	–
CC(C)CC(O)Cc1ccccc1 (stereo not given)	0.284% (inactive)	–
ON=C1CCCCC1	-3.86% (inactive)	–
COc1cccc(Br)c1	9.02% (inactive)	–
CCCCC(CC)CCC(CC(C)C)OS(=O)(=O)O (stereo not given)	0.39% (inactive)	–
CC(=O)Nc1ccc(N=Nc2cc(C)ccc2O)cc1	-1% (inactive)	–
NS(=O)(=O)c1cc2c(cc1C(F)(F)F)NC(Cc1ccccc1)NS2(=O)=O (stereo not given)	7.34% [at 42.4 µM] (inactive)	–
CC(C)CCO	-15.1% (inactive)	–
CCCCCCS	-5.91% (inactive)	–
C=C[C@H]1CN2CC[C@H]1C[C@H]2[C@H](O)c1ccnc2ccc(OC)cc12	–	inactive
Cc1occc1S	-4.85% (inactive)	–
CC/C=C\C#N	1.82% (inactive)	–
O=c1cc(-c2ccccc2)oc2ccccc12	-16.8% (inactive)	–
CC(C)=CCC/C(C)=C/C(=O)O	2.23% (inactive)	–
CC(=O)O[C@@H]1CC2C3CCc4cc(OC(=O)c5ccccc5)ccc4C3CCC2(C)[C@H]1OC(C)=O (stereo not given in full)	0.856% [at 42.4 µM] (inactive)	–

Compound	activity change, negative = inhibition	Potency
O=C(O)c1cc(=O)c2ccccc2o1	-5.3% [at 42.4 µM] (inactive)	–
COc1cc(C=O)ccc1OC(=O)C(C)C	0.498% (inactive)	–
CC(C)=CCC/C(C)=C/C#N	1.05% (inactive)	–
O=S(=O)(O)c1ccccc1	–	inactive
CN/C(=C\[N+](=O)[O-])NCCSCc1ccc(CN(C)C)o1	–	inactive
CC(C)(C)NC[C@H](O)COc1nsnc1N1CCOCC1	–	inactive
C[C@]12CCC(=O)C=C1CC[C@@H]1[C@@H]2[C@@H](O)C[C@@]2(C)[C@H]1CC[C@]2(O)C(=O)CO	-0.443% [at 42.4 µM] (inactive)	–
CCC(C(=O)OCCOCCN(CC)CC)c1ccccc1 (stereo not given)	-2.7% [at 42.4 µM] (inactive)	–
CCC(O)CO (stereo not given)	-4.64% (inactive)	–
CCC(=O)OCc1ccc(OC)cc1	0.981% (inactive)	–
C[Si](C)O[Si](C)C	0.291% (inactive)	–
O=[N+]([O-])c1cncn1CCN1CCOCC1	0.954% [at 42.4 µM] (inactive)	–
C[N+](C)(CCOc1ccccc1)Cc1cccs1	0.319% [at 42.4 µM] (inactive)	–
CCCCCCCCCOS(=O)(=O)O	-15.4% (inactive)	–
CCCCCCCCS(=O)(=O)Cl	-3.91% (inactive)	–
CC(C)OC(C)C	-1.36% (inactive)	–
CCCCCCCCCCCC(=O)OCC(C)OC(=O)CCCCC(=O)O (stereo not given)	10.9% [at 42.4 µM] (inactive)	–
CC(=O)N1C[C@H](O)C[C@H]1C(=O)O	-2.12% [at 42.4 µM] (inactive)	–
CCCCC1CCC(O)CC1 (stereo not given)	2.74% (inactive)	–
CCCOCCOCCO	-4.15% (inactive)	–
